Results filed as inconclusive are left out. Entries that show only a call come without a potency. A number with no mark means an inactive call. Calls of active or inactive are those of the source. The call rests on the fitted dose curve; in most records, active means well fitted cell-killing curve with a large enough effect in the repeat runs; inconclusive means weak or mixed curves, or effect the other way; inactive means no such curve, though single readings can be large or run the other way.
Assay: qHTS assay to identify small molecule antagonists of the sonic hedgehog signaling (Shh) pathway - cell viability counter screen (AID 1259367); further: nearly all actives have a fitted effect of over 55% in size
Details: NIH/3T3 Gli1-Luc viability, CellTiter-Fluor, 24 h; series mostly up to 92.4 µM
From the text: National Center for Advancing Translational Sciences [NCATS]
NIH Chemical Genomics Center [NCGC]
U.S. Environmental Protection Agency [EPA]
National Institutes of Environmental Health Sciences [NIEHS]
National Toxicology Program [NTP]
U.S. Food and Drug Administration [FDA]
The sonic hedgehog (Shh) pathway is essential for normal embryonic development. Dysregulation of the Shh pathway can cause severe developmental defects in organs. Therefore chemicals that interfere with the pathway are potential developmental toxicants. A cell line designated 3T3Gli1-Luc (DMB/OARSA/CFSAN/FDA, Laurel, MD), a NIH/3T3 derived clone containing stably integrated Gli1-Luc reporter is used to detect chemical interference of the Shh pathway, by changes in the expression of the firefly Luc gene under the control of the Gli1 transcriptional response element. This cell line was used to screen Tox21 libraries for identifying and prioritizing the potential developmental toxicants that interfere Shh pathway. Conditioned medium-stimulated mode was used to screen for chemicals inhibiting Shh signaling. The cytotoxicity of the compounds was tested in parallel by measuring the cell viability using CellTiter-Fluor assay system (Promega, Madison, WI) in the same wells.
Tox21 Assay Protocol Summary:
3T3 Gli1-Luc cells were dispensed at 2,000 per well in 5uL of culture medium into white solid bottom 1536-well plates (Greiner Bio-One, Monroe, NC) using a Multidrop Combi (Thermo Scientific, Waltham, MA) dispenser. The assay plates were incubated at 37 C and 5% CO2 for 4hr, and then 23nL of compounds dissolved in DMSO and positive control were transferred using a Pintool station (Wako, San Diego, CA). The compound transfer was followed by the addition of 1ul conditioned medium or assay buffer using two separate tips of Flying Reagent Dispenser (FRD, Aurora Discovery, San Diego, CA). The assay plates were incubated at 37C and 5% CO2 for 24hr. For viability read, after 23hr of compound treatment, 1uL of CellTiter-Fluor reagent (Promega Corporation, Madison, WI) was added to each well of the assay plates using Flying Reagent Dispenser (FRD, Aurora Discovery, San Diego, CA) and incubated the assay plates at 37C for 1hr. The fluorescence signal was quantified using a ViewLux plate reader (Perkin Elmer, Shelton, CT).

Row | SMILES | Potency | viability change, negative = cytotoxic
1 | O=CN1CCOCC1 | inactive | –
2 | CCC1Nc2cc(Cl)c(S(N)(=O)=O)cc2S(=O)(=O)N1 (stereo not given) | inactive | –
3 | C[N+](C)(C)CC(O)CCl (stereo not given) | inactive | –
4 | CCNC(=O)/C=C/c1cccc(Br)c1 | inactive | –
5 | O=S(=O)(O)CCO | inactive | –
6 | N#CCCOCCOCCC#N | inactive | –
7 | CCc1nccnc1C | inactive | –
8 | Nc1cc(S(=O)(=O)O)ccc1S(=O)(=O)O | inactive | –
9 | CC1(N)CCC(C(C)(C)N)CC1 (stereo not given) | inactive | –
10 | CCN1CN(CC)CN(CC)C1 | inactive | –
11 | O=C(O)CCNC(=O)c1ccccc1 | inactive | –
12 | O=C1c2ccccc2-c2ccccc21 | inactive | –
13 | C=CCCCCCCCCCCC | – | 2.53% [at 8.39 µM]
14 | COc1ccc(NS(=O)(=O)c2ccc(N)cc2)nn1 | inactive | –
15 | COC(/C=C(\C)CCC=C(C)C)OC | inactive | –
16 | CCCCCCCCCCCCC | inactive | –
17 | CCN(CC)C(=O)C1CN2CCc3cc(OC)c(OC)cc3C2CC1OC(C)=O (stereo not given) | inactive | –
18 | O=c1[nH]c(=O)c2ccccc2o1 | inactive | –
19 | CC(=O)OC(C(=O)c1ccccc1)c1ccccc1 (stereo not given) | inactive | –
20 | NC(Cc1c[nH]c2ccccc12)C(=O)O (stereo not given) | inactive | –

Row | SMILES | Potency | viability change, negative = cytotoxic
21 | CCCCCCCCCCC | inactive | –
22 | C=C(C)C(=O)OC1CC(C)CC(C)(C)C1 (stereo not given) | inactive | –
23 | CC(C)CCC(=O)CCC(C)C | inactive | –
24 | CCNC(=O)NCCCOc1cccc(CN2CCCCC2)c1 | inactive | –
25 | Nc1ccc(S(=O)(=O)Nc2ccccn2)cc1 | inactive | –
26 | CC1CCC(C(C)(C)S)C(=O)C1 (stereo not given) | inactive | –
27 | C[C@H](CCC(=O)O)[C@H]1CC[C@H]2[C@@H]3[C@H](O)C[C@@H]4C[C@H](O)CC[C@]4(C)[C@H]3C[C@H](O)[C@]12C | inactive | –
28 | CC(=O)OCC(=O)[C@@]1(O)[C@H](OC(C)=O)C[C@H]2[C@@H]3CCC4=CC(=O)C=C[C@]4(C)[C@@]3(F)[C@@H](O)C[C@@]21C | inactive | –
29 | FC(F)(F)c1ccc(Cl)cc1Cl | inactive | –
30 | CC(CC(=O)O)CC(C)(C)C (stereo not given) | inactive | –
31 | C1=CCC(c2ccccc2)CC1 (stereo not given) | inactive | –
32 | CC(C)C(=O)Nc1cccc(C(F)(F)F)c1 | inactive | –
33 | CCC1COC(=O)O1 (stereo not given) | inactive | –
34 | C=C[C@@H](C)CCC=C(C)C | inactive | –
35 | Nc1cc(Cl)cc(S(=O)(=O)O)c1O | inactive | –
36 | C=COCCOCCOC=C | inactive | –
37 | Cc1nc2n(c(=O)c1CCN1CCC(C(=O)c3ccc(F)cc3)CC1)CCS2 | inactive | –
38 | CC(=O)/C=C/c1ccco1 | inactive | –
39 | C=CCOc1c(Br)cc(Br)cc1Br | inactive | –
40 | Cc1cccc(C(=O)O)c1[N+](=O)[O-] | inactive | –

— PubChem BioAssay (Tox21)
